The campaign covered roughly 5,500 compounds. About 2,000 (36%) were called active. Not shown: some 18% with an inconclusive outcome. Cut-off read from the data, not from the text of the source: active = normalized growth mostly below about 0.91 (no sharp cut-off); inconclusive = no clear call, values can overlap the other calls; inactive = mostly above about 0.92. The list shows a part of the results.
Assay: chemical genetic growth profiling, strain panel (AID 1159580);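 note: tested at 20 µM; growth read once vehicle control cultures reached saturation at 30 °C; 1 = growth at the plate median or of vehicle wells; lower values mean less growth of the strain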
Conditions: S. cerevisiae deletion strains, growth OD

Measured: normalized growth

CC(=O)CC(=O)CCC(=O)O
inactive: locus YAL021C, strain ccr4, stronger effect = lower value 0.991 | locus YAL026C, strain drs2, stronger effect = lower value 1.05 | locus YAL030W, strain snc1, stronger effect = lower value 1.02 | locus YBL061C, strain skt5, stronger effect = lower value 1.03 | locus YBR009C, strain hhf1, stronger effect = lower value 1.03 | locus YBR023C, strain chs3, stronger effect = lower value 1.03 | locus YBR171W, strain sec66, stronger effect = lower value 1.04 | locus YBR231C, strain swc5, stronger effect = lower value 1.03 | locus YBR279W, strain paf1, stronger effect = lower value 1.02 | locus YCL011C, strain gbp2, stronger effect = lower value 1.02 | locus YCL016C, strain dcc1, stronger effect = lower value 1.02 | locus YCL061C, strain MRC1, stronger effect = lower value 1.02 | locus YCL069W, strain vba3, stronger effect = lower value 1.02 | locus YCR088W, strain abp1, stronger effect = lower value 1.02 | locus YDL005C, strain med2, stronger effect = lower value 1.03 | locus YDL040C, strain nat1, stronger effect = lower value 1.02 | locus YDR001C, strain nth1, stronger effect = lower value 1.01 | locus YDR069C, strain doa4, stronger effect = lower value 1.03 | locus YDR137W, strain rgp1, stronger effect = lower value 1.01 | locus YDR159W, strain sac3, stronger effect = lower value 1 | locus YDR195W, strain ref2 0.989 | locus YDR297W, strain sur2, stronger effect = lower value 1.01 | locus YDR334W, strain swr1, stronger effect = lower value 1.03 | locus YDR335W, strain msn5, stronger effect = lower value 1.02 | locus YDR392W, strain spt3, stronger effect = lower value 0.95 | locus YEL003W, strain gim4, stronger effect = lower value 1.02 | locus YEL037C, strain rad23, stronger effect = lower value 1.02 | locus YEL061C, strain CIN8 (second series), stronger effect = lower value 1.02 | locus YER015W, strain faa2, stronger effect = lower value 1.02 | locus YER016W, strain bim1, stronger effect = lower value 1.04 | locus YER111C, strain swi4, stronger effect = lower value 1.03 | locus YER155C, strain BEM2 (second series), stronger effect = lower value 1.05 | locus YFR010W, strain ubp6, stronger effect = lower value 1.03 | locus YGL167C, strain pmr1, stronger effect = lower value 1.02 | locus YGL173C, strain kem1, stronger effect = lower value 1.03 | locus YGL227W, strain vid30, stronger effect = lower value 1.01 | locus YGL240W, strain doc1, stronger effect = lower value 1.04 | locus YGL253W, strain hxk2, stronger effect = lower value 1.05 | locus YHR013C, strain ard1, stronger effect = lower value 1.04 | locus YHR027C, strain rpn1, stronger effect = lower value 1.03 | locus YHR030C, strain SLT2, stronger effect = lower value 0.982 | locus YHR079C, strain IRE1, stronger effect = lower value 0.996 | locus YHR142W, strain chs7, stronger effect = lower value 1.02 | locus YJL092W, strain hpr5, stronger effect = lower value 1.02 | locus YJL095W, strain BCK1 (second series), stronger effect = lower value 1.02 | locus YJL095W, strain BCK1, stronger effect = lower value 0.983 | locus YJL115W, strain asf1, stronger effect = lower value 1.03 | locus YJL129C, strain trk1, stronger effect = lower value 1.01 | locus YJL154C, strain vps35, stronger effect = lower value 1.01 | locus YJL164C, strain tpk1, stronger effect = lower value 1.01 | locus YJL166W, strain qcr8, stronger effect = lower value 1.02 | locus YJL187C, strain SWE1, stronger effect = lower value 1.02 | locus YJR066W, strain TOR1, stronger effect = lower value 0.962 | locus YKL160W, strain elf1, stronger effect = lower value 1 | locus YKR026C, strain gcn3, stronger effect = lower value 1.03 | locus YKR091W, strain srl3, stronger effect = lower value 1.02 | locus YLL001W, strain dnm1, stronger effect = lower value 1.01 | locus YLL026W, stronger effect = lower value 1.02 | locus YLL041C, strain sdh2, stronger effect = lower value 1.02 | locus YLR027C, strain aat2, stronger effect = lower value 1.03 | locus YLR113W, strain HOG1, stronger effect = lower value 1.04 | locus YLR221C, strain rsa3, stronger effect = lower value 1.01 | locus YLR258W, strain gsy2, stronger effect = lower value 1.04 | locus YLR262C, strain YPT6 (second series), stronger effect = lower value 1.02 | locus YLR320W, strain mms22, stronger effect = lower value 1.03 | locus YLR342W, strain FKS1, stronger effect = lower value 1.03 | locus YLR357W, strain rsc2, stronger effect = lower value 0.968 | locus YLR370C, strain arc18, stronger effect = lower value 1.03 | locus YLR384C, strain iki3, stronger effect = lower value 1.03 | locus YML120C, strain ndi1, stronger effect = lower value 1 | locus YMR058W, strain fet3, stronger effect = lower value 1.02 | locus YMR125W, strain sto1, stronger effect = lower value 1.02 | locus YMR129W, stronger effect = lower value 1.02 | locus YMR205C, strain PFK2, stronger effect = lower value 1.02 | locus YMR231W, strain pep5, stronger effect = lower value 1.02 | locus YNL071W, strain lat1, stronger effect = lower value 1.03 | locus YNL183C, strain NPR1, stronger effect = lower value 0.91 | locus YNL209W, strain ssb2, stronger effect = lower value 1.02 | locus YNL248C, strain rpa49, stronger effect = lower value 0.989 | locus YNL322C, strain KRE1 (second series), stronger effect = lower value 1.02 | locus YNR049C, strain mso1, stronger effect = lower value 1.02 | locus YOR001W, strain rrp6, stronger effect = lower value 1.01 | locus YOR070C, strain gyp1, stronger effect = lower value 1.02 | locus YOR080W, strain dia2, stronger effect = lower value 1.01 | locus YOR083W, strain WHI5, stronger effect = lower value 1 | locus YOR106W, strain vam3, stronger effect = lower value 1.03 | locus YOR231W, strain MKK1, stronger effect = lower value 0.992 | locus YOR265W, strain rbl2, stronger effect = lower value 1.02 | locus YOR270C, strain vph1, stronger effect = lower value 1.11 | locus YOR290C, strain snf2, stronger effect = lower value 1.01 | locus YPL051W, strain arl3, stronger effect = lower value 1.01 | locus YPL078C, strain atp4, stronger effect = lower value 1.01 | locus YPL106C, strain sse1, stronger effect = lower value 1.02 | locus YPL240C, strain hsp82, stronger effect = lower value 1.03 | locus YPL256C, strain CLN2, stronger effect = lower value 0.99
